# Data: PubChem BioAssay (NCI)
# “And” between values parts separate entries of the source, which are not always exact repeats. Equal entries are not always repeated. About 83,000 compounds went through this panel and 20% of them were active in at least one assay; those are over-represented in the sample as a whole.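 Step 1: grow cells in 96-well plates. Step 2: add test compound at a single concentration. Step 3: incubate 48 h. Step 4: record percent growth.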 A number with no mark means an inactive call. The source made the active and inactive calls. The calls were made as follows: active = growth percent below 10; inactive = the rest.
# Test system: HCT-15 colon
# Test: NCI-60 one-dose screen, 48 h (100 = growth as untreated, 0 = no growth, -100 = all killed)
# Settings: 10 µM unless noted
row,Structure (SMILES),growth
1,CC[C@@]1(O)C[C@H](OC2CC(N(C)C)C(O)C(C)O2)c2c(O)c3c(c(O)c2[C@H]1OC1CC(N(C)C)C(O)C(C)O1)C(=O)c1cccc(O)c1C3=O (stereo partly specified),-49.7% (active)
2,COC1CC(CC2CCC(C)C(C(C)C(=O)O)O2)OC2(OC(C)(C3CCC(C)(C4OC(C5OC(O)(CO)C(C)CC5C)CC4C)O3)CC2C)C1C (stereo unspecified),5.7% (active)
3,CCC(=O)OC1CCn2c1nc1c2C(=O)C(C)=C(N2CC2)C1=O (stereo unspecified),2.82% (active)
4,CO[C@H](/C(C)=C/C=C/C(C)=C/c1coc(C)n1)[C@H](C)[C@H]1C[C@@H](O)[C@@]2(C)O[C@H]2/C=C/[C@@H](C)[C@@H]2C[C@@H](CC(=O)O2)C[C@H]2O[C@@H]2C(=O)O1,-31% (active)
5,CC1=C(CO)C2=C(C)C3(CC3)[C@@](C)(O)C(=O)C2=C1,-22.2% (active)
6,COC1=C(C)C(=O)C2=C(C1=O)C(CO)N1C(C#N)C3CC4C(C1C2N1CCOC41)N3C (stereo unspecified),-29.8% (active)
7,CC[n+]1c(-c2ccccc2)c2cc(N)ccc2c2ccc(N)cc21,88.9%
8,CN1CCN(c2ccc([N+](=O)[O-])c3no[n+]([O-])c23)CC1,-56.3% (active)
9,COc1cccc2c1cc([N+](=O)[O-])c1c(C(=O)O)cc3c(c12)OCO3,69.3% and 105%
10,CCOC(=O)C(NC(=O)C(Cc1ccc(N(CCCl)CCCl)cc1)NC(C)=O)C(C)C (stereo unspecified),94.9%
11,C[C@]12CC[C@H](O)CC1=CC[C@@H]1[C@@H]2CC[C@]2(C)C(=O)CC[C@@H]12,99.7%
12,NCCc1ccc(OCc2ccccc2)c(OCc2ccccc2)c1,75.3%
13,Oc1cccc2cccnc12,64.3% and 110% and 97.1%
14,COc1ccccc1/C=C(/C)[N+](=O)[O-],32.3% and 99.8%
15,CC1=C2C(=O)[C@H]3[C@@H](CC=C4C[C@@H](O)CC[C@@]43C)[C@@H]2CC[C@]12O[C@@H]1C[C@H](C)CN[C@H]1[C@H]2C,94.2%
16,Cc1cc(N=Nc2ccccc2C)ccc1N,84.9%
17,COc1ccc(OC)c(/C=C/[N+](=O)[O-])c1,-13.4% (active)
18,CC[C@](O)(C(=O)O)c1cc2n(c(=O)c1CO)Cc1cc3ccccc3nc1-2,-5.77% (active)
19,Cc1c(N)nc([C@H](CC(N)=O)NC[C@H](N)C(N)=O)nc1C(=O)N[C@H](C(=O)N[C@H](C)[C@@H](O)[C@H](C)C(=O)N[C@H](C(=O)NCCc1nc(-c2nc(C(=O)NCCC[S+](C)C)cs2)cs1)[C@@H](C)O)C(OC1OC(CO)C(O)C(O)C1OC1OC(CO)C(O)C(OC(N)=O)C1O)c1cnc[nH]1 (stereo partly specified),67.8% [2.5 µM]
20,CC[C@@]1(O)C(=O)OCc2c1cc1n(c2=O)Cc2cc3ccccc3nc2-1,-18.7% (active)
21,Oc1cc[c]([Hg][Cl])cc1,91.4%
22,CCC1(O)CC(OC2CC(N(C)C)C(OC3CC4OC5CC(=O)C(C)OC5OC4C(C)O3)C(C)O2)c2c(cc3c(c2O)C(=O)c2c(O)ccc(O)c2C3=O)C1C(=O)OC (stereo unspecified),-46.1% (active)
23,O=C1c2ccccc2C(=O)C(Cl)C1Cl (stereo unspecified),-86.6% (active)
24,Cc1ccc(C(=O)OC(C(=O)O)C(OC(=O)c2ccc(C)cc2)C(=O)O)cc1 (stereo unspecified) (tested in a mixture with another compound),16.3%
25,CCCCCCCCCCCC1CCCC(C)N1 (stereo unspecified),27.7%
26,CC(=O)O[C@H]1C[C@@H]2OC3C=C(C)CCC3(C)[C@@]1(C)[C@@]21CO1 (stereo partly specified),-0.358% (active) and -0.281% (active)
27,CC[C@@]1(O)C[C@H](OC2CC(N(C)C)C(OC3CC(O)C(OC4CCC(=O)C(C)O4)C(C)O3)C(C)O2)c2c(cc3c(c2O)C(=O)c2c(O)ccc(O)c2C3=O)[C@H]1C(=O)OC (stereo partly specified),-70.6% (active)
28,C[C@H]1CCC/C=C/[C@@H]2C[C@H](O)C[C@H]2[C@H](O)/C=C/C(=O)O1,-28.2% (active)

# Test system: HT29 colon
# Test: as above
# Settings: 10 µM unless noted
row,Structure (SMILES),growth
1,CC[C@@]1(O)C[C@H](OC2CC(N(C)C)C(O)C(C)O2)c2c(O)c3c(c(O)c2[C@H]1OC1CC(N(C)C)C(O)C(C)O1)C(=O)c1cccc(O)c1C3=O (stereo partly specified),-39% (active)
2,COC1CC(CC2CCC(C)C(C(C)C(=O)O)O2)OC2(OC(C)(C3CCC(C)(C4OC(C5OC(O)(CO)C(C)CC5C)CC4C)O3)CC2C)C1C (stereo unspecified),-0.662% (active)
3,CCC(=O)OC1CCn2c1nc1c2C(=O)C(C)=C(N2CC2)C1=O (stereo unspecified),7.71% (active)
4,CO[C@H](/C(C)=C/C=C/C(C)=C/c1coc(C)n1)[C@H](C)[C@H]1C[C@@H](O)[C@@]2(C)O[C@H]2/C=C/[C@@H](C)[C@@H]2C[C@@H](CC(=O)O2)C[C@H]2O[C@@H]2C(=O)O1,-23.2% (active)
5,CC1=C(CO)C2=C(C)C3(CC3)[C@@](C)(O)C(=O)C2=C1,-17.8% (active)
6,COC1=C(C)C(=O)C2=C(C1=O)C(CO)N1C(C#N)C3CC4C(C1C2N1CCOC41)N3C (stereo unspecified),-47.7% (active)
7,CC[n+]1c(-c2ccccc2)c2cc(N)ccc2c2ccc(N)cc21,9.77% (active)
8,CN1CCN(c2ccc([N+](=O)[O-])c3no[n+]([O-])c23)CC1,-51.8% (active)
9,COc1cccc2c1cc([N+](=O)[O-])c1c(C(=O)O)cc3c(c12)OCO3,0.29% (active) and -24.5% (active)
10,CCOC(=O)C(NC(=O)C(Cc1ccc(N(CCCl)CCCl)cc1)NC(C)=O)C(C)C (stereo unspecified),67.1%
11,C[C@]12CC[C@H](O)CC1=CC[C@@H]1[C@@H]2CC[C@]2(C)C(=O)CC[C@@H]12,81.5%
12,NCCc1ccc(OCc2ccccc2)c(OCc2ccccc2)c1,55%
13,Oc1cccc2cccnc12,51.8% and 106%
14,COc1ccccc1/C=C(/C)[N+](=O)[O-],54.7% and 88.8%
15,CC1=C2C(=O)[C@H]3[C@@H](CC=C4C[C@@H](O)CC[C@@]43C)[C@@H]2CC[C@]12O[C@@H]1C[C@H](C)CN[C@H]1[C@H]2C,82.6%
16,Cc1cc(N=Nc2ccccc2C)ccc1N,103%
17,COc1ccc(OC)c(/C=C/[N+](=O)[O-])c1,-29.5% (active)
18,CC[C@](O)(C(=O)O)c1cc2n(c(=O)c1CO)Cc1cc3ccccc3nc1-2,-31.3% (active)
19,Cc1c(N)nc([C@H](CC(N)=O)NC[C@H](N)C(N)=O)nc1C(=O)N[C@H](C(=O)N[C@H](C)[C@@H](O)[C@H](C)C(=O)N[C@H](C(=O)NCCc1nc(-c2nc(C(=O)NCCC[S+](C)C)cs2)cs1)[C@@H](C)O)C(OC1OC(CO)C(O)C(O)C1OC1OC(CO)C(O)C(OC(N)=O)C1O)c1cnc[nH]1 (stereo partly specified),77.9% [2.5 µM]
20,CC[C@@]1(O)C(=O)OCc2c1cc1n(c2=O)Cc2cc3ccccc3nc2-1,-31.8% (active)
21,Oc1cc[c]([Hg][Cl])cc1,100%
22,CCC1(O)CC(OC2CC(N(C)C)C(OC3CC4OC5CC(=O)C(C)OC5OC4C(C)O3)C(C)O2)c2c(cc3c(c2O)C(=O)c2c(O)ccc(O)c2C3=O)C1C(=O)OC (stereo unspecified),-36.4% (active)
23,O=C1c2ccccc2C(=O)C(Cl)C1Cl (stereo unspecified),96.8%
24,Cc1ccc(C(=O)OC(C(=O)O)C(OC(=O)c2ccc(C)cc2)C(=O)O)cc1 (stereo unspecified) (tested in a mixture with another compound),23%
25,CCCCCCCCCCCC1CCCC(C)N1 (stereo unspecified),14.9%
26,CC(=O)O[C@H]1C[C@@H]2OC3C=C(C)CCC3(C)[C@@]1(C)[C@@]21CO1 (stereo partly specified),-32.2% (active) and -30.6% (active)
27,CC[C@@]1(O)C[C@H](OC2CC(N(C)C)C(OC3CC(O)C(OC4CCC(=O)C(C)O4)C(C)O3)C(C)O2)c2c(cc3c(c2O)C(=O)c2c(O)ccc(O)c2C3=O)[C@H]1C(=O)OC (stereo partly specified),-47.4% (active)
28,C[C@H]1CCC/C=C/[C@@H]2C[C@H](O)C[C@H]2[C@H](O)/C=C/C(=O)O1,-53.5% (active)
